This note sets out measurements from PubChem BioAssay AID2315 (National Center for Advancing Translational Sciences (NCATS), 2010).

The whole screen tested about 290,000 compounds, of which about 27,000 (9.3%) were called active. The sample holds actives, similar compounds and a random draw of the others, so the mix is not that of the screen. Unmarked numbers belong to inactive results. No stated cut-off is given here; in the data, active means inhibition mostly above about 28% (no sharp cut-off); inactive means mostly below about 43%.

This experiment can be described thus: A qHTS for Small Molecule Inhibitors of Shiga Toxin. Further: 0% is about no effect. To be noted: Vero cells, Shiga toxin protein synthesis inhibition reporter; at 38.7 µM, active compounds read high. (In qHTS, concentration-response curves come from the screen itself.)
As to `CCOC(=O)c1[nH]c2c(c1-c1ccccc1)C(=O)CC(c1ccc(Cl)cc1)C2` (configuration not stated), the inhibition – broadly, the drop in the measured response relative to a control, in per cent – is -7.73%.
With `Cc1cccc(N2CCN(S(=O)(=O)c3ccc(-c4cc(C)no4)s3)CC2C)c1` (configuration not stated), the inhibition is -9.9%.
Then `COc1cccc(/C=C/C(=O)Nc2ccc3c(c2)OCCO3)c1`, with 70.9% (active); and `Cc1ccc(OCC(=O)Nc2ccc(NC(=O)c3cccs3)cc2)c(C)c1`, with 25.9%; and `O=S(=O)(NC1CCCCC1N1CCN(c2ccccc2F)CC1)c1ccccc1` (configuration not stated), with -13.8%.
The figure for `CCSc1nnc(-c2cc3c(s2)-c2ccccc2CC3)o1` is 73.3% (active); for `CCC(C)(C)C1CCC(=NNC(=O)c2ccc(Br)o2)CC1` (configuration not stated) it is 123% (active).
The figure for `CCOC(=O)C1(CCOc2ccccc2)CCN(Cc2ccc(C#CCCO)cc2)CC1` is -10.3%; for `O=C(OCCN1C(=O)c2ccccc2C1=O)Oc1ccccc1` it is -2.38%; for `COc1ccc(N2CCN(C3CC(=O)N(c4ccc5c(c4)OCCO5)C3=O)CC2)cc1` (configuration not stated) it is -9.64%.
Consider `Cc1ccc(-c2csc(NC(=O)Cc3cccs3)n2)cc1C`, for which the inhibition was 37.6%.
The figure for `COC(=O)Cc1ccc(N(Cc2ccccc2F)S(=O)(=O)c2ccc(Br)cc2)cc1` is 9.28%; for `O=C(N/N=C/c1ccc2c(c1)OCO2)c1ccc(Cn2cc([N+](=O)[O-])cn2)o1` it is 39.5% (active); for `CCN(C(=O)Cc1c(C(=O)O)n(CC)c2ccccc12)c1ccccc1C` it is 1.61%.
Take `O=C(CN1C(=O)c2cccnc2Oc2ccc(Cl)cc21)NCCc1ccccc1`: the inhibition is 3.75%.
The figure for `COc1cc(C(=O)OCC(=O)NC(C)CCc2ccccc2)cc(OC)c1OC` (configuration not stated) is -9.96%.
As to `COc1ccc(-c2cc3ccc(OCc4nn[nH]n4)cc3oc2=O)cc1`, the inhibition was 10.3%.
Then `O=C(CN1CCN(c2ccc(O)cc2)CC1)Nc1ccc(-c2ccccc2)cc1`, with 2.35%; and `Cc1cnc(CN(C)C(=O)CC2C(=O)NCCN2Cc2cccc(F)c2F)[nH]1` (configuration not stated), with -27.4%.
Then `O=C(Nc1ccc2c(c1)CCC2)c1ccc(Br)s1`, with 112% (active); and `CN(C)c1ccnc2sc(C(=O)c3ccccc3)c(N)c12`, with 25.4% (active).
In the case of `CCOc1ncccc1C(=O)OCc1cn2cc(Cl)ccc2n1`, the inhibition was 18.7%.
As to `COc1ccc(Cc2nnnn2CC(=O)O)cc1`, the inhibition was 18.4%.
Consider `NC(=O)c1cc2ccccc2o/c1=N/NC(=O)c1cccc(F)c1`, for which the inhibition is 13.8%.
Then `COc1ccc(/C=N\NC(=O)c2sc(N)nc2C)cc1OC`, with 15.2%; and `Oc1ccccc1-c1cc(-c2ccc(Cl)cc2)n[nH]1`, with 151% (active).
The figure for `Brc1c(CSc2nncc3ccccc23)nc2ccccn12` is 44.5% (active); for `CCn1nc(C(=O)OCC(=O)N2c3ccccc3CC2C)c2ccccc2c1=O` (configuration not stated) it is -10.9%.
Then `CN(CC(=O)NCc1ccc(Cl)cc1)S(=O)(=O)c1cccs1`, with 45.6%; and `COC(=O)c1ccc(CSc2nncn2N)cc1`, with 26.1%; and `CCN(C(=O)COC(=O)c1cc(NS(=O)(=O)c2ccc(Cl)c([N+](=O)[O-])c2)ccc1O)C1CCCCC1`, with -7.83%.
As to `Cc1ccc(S(=O)(=O)N(CCCN(C)C)Cc2ccc3c(c2)OCO3)cc1`, the inhibition was 9.86%.
The figure for `CCCC1=Nc2cc(C(=O)NCCN3CCCC3)ccc2Sc2ccccc21` is -5.59%; for `FC(F)(F)Oc1ccc(-c2cn3cccnc3n2)cc1` it is 54.1% (active); for `O=C(COC(=O)c1ccc(O)cc1)Nc1nccs1` it is 28%.
Then `CC1=C(C(=O)OC2CCCCC2)C(c2ccccc2F)NC(=O)N1` (configuration not stated), with 4.41%; and `O=C(Nc1nnc(C2=COCCO2)o1)c1ccc([N+](=O)[O-])s1`, with -3.51%.
The figure for `N=c1c2c(-c3ccccc3)c(-c3ccccc3)n(Cc3ccccc3)c2ncn1CCCO` is -13.5%; for `O=C1CCN(Cc2ccc([N+](=O)[O-])cc2)CCN1[C@H](CO)Cc1ccccc1` it is -0.762%; for `CN(Cc1cccnc1)C(=O)c1cc(COc2ccc3ncccc3c2)on1` it is 21.5%.
Consider `O=C(CN1CCN(c2ccccc2F)CC1)c1ccc2c(c1)OCO2`, for which the inhibition is 53% (active).
Then `COc1ccc(OC)c(NC(=O)c2ccc3c(c2)C(=O)N(c2ccc(OC(C)=O)cc2)C3=O)c1`, with -4.38%; and `Cn1c(Cc2cccs2)nnc1SCC(=O)Nc1ccccc1`, with -7.01%; and `Cc1c(CN2CCCC(C(=O)c3cccc(Cl)c3)C2)c(=O)n(-c2ccccc2)n1C` (configuration not stated), with -7.01%.
For `COc1cc(/C=N\Nc2ccc([N+](=O)[O-])cn2)ccc1OCC(=O)O`, the inhibition was 31.3%.
As to `COCCCNc1nc2c(-c3cccc(C)c3)nnn2c2ccc(Cl)cc12`, the inhibition is 9.32%.
Then `CN(Cc1ccccc1)C(=O)COc1ccccc1`, with 60.6% (active); and `COc1ccc(Cl)cc1NC(=O)CN(C)C(=O)CCCc1c[nH]c2ccccc12`, with -2.46%.
The figure for `CCc1cccc(NC(=S)N(CCN(C)C)C2CCN(C(C)C)CC2)c1` is -1.09%; for `CCCc1nc2ccccc2c(=O)n1NC(=O)c1c(O)c2ccccc2[nH]c1=O` it is 110% (active).
Then `COC(=O)C1[C@H]2SC(C)(C)C(C(=O)OC)N2C(=O)N1Cc1nc2ccccc2s1` (some centres not stated), with 5.52%; and `CCCSc1nc2sc3c(c2c(=O)n1-c1ccc(OC)cc1)CCN(C)C3`, with -19%; and `Cc1cc(OCc2ccc(C(=O)Nc3ccc(C(=O)O)cc3)o2)ccc1Cl`, with 2.97%.
As to `CCOc1cc(/C=C2/C(=N)N3OC(C)=CC3=NC2=O)ccc1OC`, the inhibition is -19.9%.
Then `O=C(Nc1ccccc1N1CCCCC1)c1cccc(F)c1`, with 16.3%; and `Cc1ccc(NC(=O)CCC(=O)c2ccc(Br)cc2)cc1`, with -4.63%.
As for `OC(COc1ccc(Br)cc1)CN1CCCC1` (configuration not stated), the inhibition was -1.94%.
Then `Cc1c(NC(=O)Nc2cccc([N+](=O)[O-])c2)c(=O)n(-c2ccccc2)n1C`, with -5.21%; and `Cc1cc2c(=O)n(CC(=O)NCC(=O)Nc3ccc(C(C)C)cc3)cnc2s1`, with -9.56%.
Regarding `CCOC(OCC)OCC`, the inhibition was 11.5%.
With `Cc1ccc(C)c(N2C(=O)CS/C2=N\NC(=O)c2ccccc2Cl)c1`, the inhibition was -31.2%.
Turning to `Cc1ccc(-c2csc(-c3c[nH]c4ccccc34)n2)cc1`, the inhibition is 111% (active).
